These results are taken from the supplement of paper PMC10981050.

Molecules are shown by their SMILES. Counter-ions that a name gives are not always drawn.

The test relates to MOLM14. Nature of the test: cell viability relative to vehicle control; higher = less cytotoxic. Conditions: 10 µM; SRSF2 genotype: SRSF2 P95H/wt. Summed up:
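Four leukaemia lines, as CRISPR-edited mutant clones and isogenic wild-type clones, were tested against Selleck bioactive, kinase and epigenetic probe libraries after removal of identity-inconsistent compounds. Cells were exposed to a single 10 µM dose for 48 h, and CellTiter-Glo luminescence was then read. Viability was calculated relative to the on-plate vehicle control.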
As to `O=C(O)Cn1nnc(-c2cc(N3CCC(Oc4cc(F)ccc4Br)CC3)no2)n1`, the cell viability is 103%.
For `CCCCCCCCCCCCCCCC(=O)O[C@@H]1[C@@H](O)[C@@H](O)[C@@H]([C@H](NC(=O)[C@@H]2C[C@@H](CCC)CN2C)[C@H](C)Cl)O[C@@H]1SC` [Clindamycin palmitate HCl], the cell viability was 101%.
To `O=C(/C=C/c1ccccc1)OCc1ccccc1` [Benzyl cinnamate] belongs 108%; to `O=S(=O)(c1ccccc1)c1cnc2c(N3CCNCC3)cccc2c1`, 98.7%.
On to `CCn1cc(C(=O)O)c(=O)c2cc(F)c(N3CCNCC3)cc21` [Norfloxacin (Norxacin)], for which the cell viability stood at 90.5%.
With `C[C@@H]1CC[C@@]2(OC1)O[C@H]1C[C@H]3[C@@H]4CC=C5C[C@@H](O[C@@H]6O[C@H](CO)[C@@H](O)[C@H](O)[C@H]6O[C@@H]6O[C@@H](C)[C@H](O)[C@@H](O)[C@H]6O)CC[C@]5(C)[C@H]4CC[C@]3(C)[C@@]1(O)[C@@H]2C` [Polyphyllin VI], the cell viability was 0.85%.
Turning to `Cc1ccnc(NS(=O)(=O)c2ccc(N)cc2)n1` [Sulfamerazine], the cell viability turned out to be 99.7%.
To `COC(=O)c1ccco1` [Methyl furan-2-carboxylate] belongs 107%.
Turning to `COc1cc2c(cc1O)C[C@H]1c3cc(O)c(OC)cc3CC[N+]1(C)C2` (stereo not given in full) [Phellodendrine chloride], the cell viability is 103%.
Take `COc1cc2c(Nc3ccc(NC(=O)c4ccccc4)cc3)ncnc2cc1OCCCN1CCOCC1`: the cell viability was 17.9%.
To `CC(C)c1ccc(C=O)cc1` [4-Isopropylbenzaldehyde] belongs 86.2%.
As to `C[C@]12CC[C@@H]3c4ccc(O)cc4CC[C@H]3[C@@H]1CC[C@@H]2O` [Estradiol], the cell viability turned out to be 95.3%.
In the case of `CC[C@@H](CO)NCCN[C@@H](CC)CO` [Ethambutol HCl] it was 100%; in that of `O=C(O)C(Cc1c[nH]c2ccccc12)N1C(=O)c2ccccc2C1=O` (stereo not given), 99.2%; in that of `Cc1nc(-c2cn3c(n2)-c2ccc(-c4cnn(C(C)(C)C(N)=O)c4)cc2OCC3)n(C(C)C)n1`, 32.3%.
To `COc1cc2nccc(Oc3ccc(NC(=O)C4(C(=O)Nc5ccc(F)cc5)CC4)cc3)c2cc1OC` belongs 5.29%; to `O=C1c2c(O)cc(O)cc2O[C@H](c2cc(O)c(O)c(O)c2)[C@H]1O` [Dihydromyricetin (Ampeloptin)], 110%; to `NC(=O)/C(=C/n1cnc(-c2cc(C(F)(F)F)cc(C(F)(F)F)c2)n1)c1cncnc1`, 0.67%.
To `O=C(c1ccccc1)c1ccc2nc(NC(=O)c3csc(C4CCN(c5ncnc6ccsc56)CC4)n3)[nH]c2c1` belongs 34.2%; to `C[C@H]1C[C@H]2[C@@H]3CCC4=CC(=O)C=C[C@]4(C)[C@H]3C(=O)C[C@]2(C)[C@@]1(O)C(=O)CO` [Betapar (Meprednisone)], 105%; to `COc1ccc(CCCOC(Cn2ccnc2)c2ccc(OC)cc2)cc1` (stereo not given), 19.7%.
As for `COC(=O)N[C@H](C(=O)N1CCC[C@H]1C(=O)Nc1ccc([C@@H]2CC[C@@H](c3ccc(NC(=O)[C@@H]4CCCN4C(=O)[C@@H](NC(=O)OC)C(C)C)cc3)N2c2ccc(C(C)(C)C)cc2)cc1)C(C)C` [Ombitasvir(ABT-267)], the cell viability is 91.9%.
As to `CC1=CC(=O)c2ccccc2C1=O` [Menadione], the cell viability stood at 91.1%.
In the case of `COc1cc(F)c(C(C)C)cc1-c1ccc(C(F)(F)F)cc1CN1C(=O)O[C@H](c2cc(C(F)(F)F)cc(C(F)(F)F)c2)[C@@H]1C` [Anacetrapib (MK-0859)], the cell viability worked out at 98.7%.
With `CN(CC(=O)N(Cc1ccc(C2CCCCC2)cc1)c1ccc(C(=O)O)cc1)S(=O)(=O)c1c(F)c(F)c(F)c(F)c1F`, the cell viability stood at 0.37%.
Consider `C#C[C@]1(O)CC[C@H]2[C@@H]3CCC4=CC(=O)CC[C@@H]4[C@H]3C(=C)C[C@@]21CC` [Etonogestrel], for which the cell viability is 84.9%.
As for `O=C(N/N=C/c1ccc(O)c(O)c1)c1cc2ccccc2cc1O` [Dynasore], the cell viability is 94.2%.
With `CC(C)Oc1ccc2c(=O)c(-c3ccccc3)coc2c1` [Ipriflavone], the cell viability came to 110%.
Regarding `CNC(=O)c1ccccc1Sc1ccc2c(/C=C/c3ccccn3)n[nH]c2c1` [Axitinib], the cell viability turned out to be 29.5%.
In the case of `CC1=C(C(=O)Nc2ccc3[nH]ncc3c2)C(c2ccc(F)cc2)NC(=O)N1` (stereo not given) it was 38.5%.
